PubChem BioAssay
Where “and” joins values, the source holds several entries; their conditions need not be identical. Equal values may be shown once. For part of these data: Entries with a potency or affinity are not part of this list. Calls of active or inactive are those of the source.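 The calls were made as follows, unless noted: active = at least 20% inhibition of 6-phosphogluconate dehydrogenase activity; inactive = the rest.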

Legend:
[1] = target: 6-phosphogluconate dehydrogenase, decarboxylating (Homo sapiens) (UniProt P52209); assay: inhibition of human phosphogluconate dehydrogenase – biochemical, recombinant enzyme, NADPH absorbance, primary screen (AID 1159550); details: recombinant 6PGD, NADPH absorbance 341 nm; at 10 µM; stronger effect = higher value
[2] = EMT-state selective cytotoxicity in co-culture – imaging, PC-3E GFP, TEM4-18 mCherry, primary screen (AID 1345086;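 active = compounds killing one labelled cell type while sparing the other, by normalised counts and ratio limits, not self-fluorescent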;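 as to all read-outs here: cells exposed to compound for 72 h before imaging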;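 as to red/green cell ratio (normalised): normalised mesenchymal count divided by normalised epithelial count so high means epithelial killing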); details: PC-3E GFP / TEM4-18 mCherry co-culture, imaging cell counts, at 1 µM; for red/green cell ratio (normalised): actives lie on both sides
[3] = system: Aerobactin synthetase IucA (Klebsiella pneumoniae hvKP1); assay: IucA enzyme inhibition, primary screen, biochemical, Spectrum library (AID 1346200; call rule not given here;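 also: 100% = wells without compound and 0% = wells lacking enzyme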); details: malachite green pyrophosphate, A620, at 8 µM, stronger effect = lower value
[4] = target: Mitogen-activated protein kinase 7 (Homo sapiens) (UniProt Q13164); assay: Gal4-ERK5 driven luciferase induction – cell-based, HTS, primary screen (AID 1508626;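 active = luciferase signal above three times the same-plate solvent-only control wells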;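 also: luciferase driven by Gal4-ERK5 fusion binding five Gal4 sites before minimal TATA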); details: HeLa Gal4-ERK5 transactivation, 18 h, at 5 µM, stronger effect = higher value
[5] = blockers of polyQ-driven CASP3 activation – cell-based (AID 1583); details: polyglutamine-induced caspase-3 activation, cell assay; stronger effect = higher value;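 tested at 10 µM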
[6] = yeast 75Q aggregation reduction – 75Q-TubU reporter (AID 1593); details: Yeast 75Q polyglutamine aggregation reporter
[7] = restoration of touch response, mutant HTT neurons – whole organism, C. elegans mechanosensory neurons, N-terminal huntingtin (AID 1599); details: C. elegans polyQ-huntingtin mechanosensory neurons, stronger effect = higher value
[8] = blockers of cytochrome c efflux from mitochondria – biochemical, purified mitochondria (AID 1603); details: stronger effect = lower value;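 also: mouse liver mitochondria challenged with calcium chloride; signal normalized to the plate average as 100%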
[9] = polyglutamine aggregate formation blockers (AID 1604); details: polyglutamine-induced protein aggregation inhibition assay; stronger effect = higher value; tested at 2.5 µM
[10] = glutamate transport activators, MN-1 cells, MN-1 cell line (AID 1612); details: MN-1 motor neuron cells, stronger effect = higher value;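 also: tested at 1 µM final; 0% = mean of DMSO vehicle wells on each plate; positive means more glutamate uptake than control and negative means less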
[11] = GFP-Q80 aggregate reduction, neuronal-like cells, cell-based, NGF-treated PC12, GFPQ80 (AID 1614); details: PC12 NGF-treated GFP-polyQ80 inclusion reduction;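 also: lower means fewer inclusions and 0 means no inclusions at all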
[12] = 75Q-TubH aggregate inhibition, S. cerevisiae, yeast (AID 1616); details: S. cerevisiae 75Q-TubH polyglutamine aggregation suppression; stronger effect = higher value
[13] = viability loss with induced miR-34 in A549 – imaging, A549 dox-inducible miR-34, nuclei and caspase counts, primary screen (AID 1347080;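 active = compounds whose cell count with miR-34 switched on is under 0.7 times the count with it off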); details: A549 miR-34 inducible, Hoechst nuclei count, 48 h
[14] = target: NAD(+) hydrolase SARM1 (Homo sapiens) (UniProt Q6SZW1); assay: blocking NAD cleavage by SARM1 SAM-TIR – cell lysate, NAD-Glo luminescence (AID 1508614;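 active = compound whose remaining NAD level is above about 45 nM, limit read from the data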;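 also: higher remaining NAD means stronger inhibition of SARM1 NADase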); details: SAM-TIR HEK293T lysate NADase, at 1 µM, stronger effect = higher value
[15] = compounds altering circadian rhythm period length – cell-based, LOPAC library, luminescence reporter (AID 2774; call rule not given here;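 also: values are relative to mean of DMSO wells on each plate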); details: circadian reporter cells, at 7 µM, actives lie on both sides
[16] = system: Hepatitis C virus NS3 helicase; assay: blockers of NS3h binding to ssDNA – biochemical, fluorescence polarization, LOPAC1280 library, primary screen (AID 687035; in the data active = inhibition above about 37%); details: Purified HCV NS3 helicase, Cy5-dT15 ssDNA binding fluorescence polarization; stronger effect = higher value; concentration not given here
[17] = galactose survival enhancers in mitochondrial complex I cybrids – cell-based, galactose medium, ATP luminescence, primary screen (AID 1645843;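 active = z-score of at least 1.8 in each of two replicates, scored against plate mean and spread of sample wells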;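 also: positive z means more ATP and so rescue of galactose-driven cybrid death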); details: complex I mutant cybrid cells, 72 h, stronger effect = higher value
[18] = P. berghei load reduction in hepatocytes – cell-based, HepG2, luciferase luminescence, HepG2 viability, primary screen (AID 624349; in the data active = parasite load remaining mostly below about 12%, no sharp cut-off; inactive = mostly above about 10%;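 also: 100% = mean of DMSO negative control wells on the same plate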); details: P. berghei liver stage in HepG2, luciferase luminescence, concentration not given here; parasite load remaining: stronger effect = lower value; viability: measured here: HepG2 viability without parasites
[19] = MELAS cybrid and Rieske KO viability enhancers – cell-based, MELAS cybrids, Rieske KO mouse fibroblasts, CellTiter-Glo, primary screen (AID 1508586;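 active = mean z-score across replicates of 1.96 or higher in either the MELAS or the Rieske mutant cell line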;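 also: z relative to plate mean and SD of compound and empty wells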); details: low glucose
[20] = measured here: epithelial PC-3E GFP cell survival
[21] = measured here: mesenchymal TEM4-18 mCherry cell survival
[22] = counts scaled to control wells, 1 = unselective
[23] = measured here: relative caspase fold change +Dox/-Dox
[24] = measured here: total cells with miR-34 induction, stronger effect = lower value
[25] = measured here: total cells without miR-34 induction

Chain of Mitogen-activated protein kinase 7 (Homo sapiens) (Q13164 whole entry, looked up, the tested form may be a part): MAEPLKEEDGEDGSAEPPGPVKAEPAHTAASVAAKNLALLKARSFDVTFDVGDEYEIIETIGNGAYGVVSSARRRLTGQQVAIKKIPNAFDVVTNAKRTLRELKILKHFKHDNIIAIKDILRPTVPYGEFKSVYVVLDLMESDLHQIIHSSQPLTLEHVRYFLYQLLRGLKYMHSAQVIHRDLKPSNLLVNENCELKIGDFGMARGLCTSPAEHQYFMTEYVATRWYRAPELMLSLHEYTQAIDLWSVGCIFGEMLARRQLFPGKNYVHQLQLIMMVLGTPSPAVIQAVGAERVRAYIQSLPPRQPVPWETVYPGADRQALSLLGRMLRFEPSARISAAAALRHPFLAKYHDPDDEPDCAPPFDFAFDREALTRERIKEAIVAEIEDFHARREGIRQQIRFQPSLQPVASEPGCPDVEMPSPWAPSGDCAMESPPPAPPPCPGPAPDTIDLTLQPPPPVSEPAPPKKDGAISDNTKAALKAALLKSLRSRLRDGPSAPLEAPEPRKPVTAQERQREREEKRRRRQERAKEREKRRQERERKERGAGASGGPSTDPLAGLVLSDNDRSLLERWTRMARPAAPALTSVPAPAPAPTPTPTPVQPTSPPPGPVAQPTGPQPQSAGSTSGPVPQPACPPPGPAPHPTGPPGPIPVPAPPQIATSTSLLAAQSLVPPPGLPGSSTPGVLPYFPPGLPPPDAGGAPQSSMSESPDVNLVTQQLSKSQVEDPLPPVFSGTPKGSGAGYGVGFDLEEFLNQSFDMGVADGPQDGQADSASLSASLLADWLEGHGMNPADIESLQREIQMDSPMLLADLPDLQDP
Chain of 6-phosphogluconate dehydrogenase, decarboxylating (Homo sapiens) (P52209 whole entry, looked up): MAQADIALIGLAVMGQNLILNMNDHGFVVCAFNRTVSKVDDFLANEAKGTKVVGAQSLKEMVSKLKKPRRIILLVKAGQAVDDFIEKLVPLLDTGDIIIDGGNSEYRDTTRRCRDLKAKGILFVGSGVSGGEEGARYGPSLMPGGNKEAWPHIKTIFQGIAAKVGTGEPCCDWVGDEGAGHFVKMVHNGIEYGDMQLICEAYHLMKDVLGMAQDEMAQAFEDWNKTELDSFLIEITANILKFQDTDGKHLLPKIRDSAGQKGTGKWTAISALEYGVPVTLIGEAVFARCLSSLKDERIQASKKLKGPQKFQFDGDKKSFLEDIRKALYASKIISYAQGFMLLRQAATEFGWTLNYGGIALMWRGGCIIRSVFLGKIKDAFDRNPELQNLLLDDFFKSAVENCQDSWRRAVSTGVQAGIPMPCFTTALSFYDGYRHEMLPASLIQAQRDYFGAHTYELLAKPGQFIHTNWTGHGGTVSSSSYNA
Chain of NAD(+) hydrolase SARM1 (Homo sapiens) (Q6SZW1 whole entry, looked up): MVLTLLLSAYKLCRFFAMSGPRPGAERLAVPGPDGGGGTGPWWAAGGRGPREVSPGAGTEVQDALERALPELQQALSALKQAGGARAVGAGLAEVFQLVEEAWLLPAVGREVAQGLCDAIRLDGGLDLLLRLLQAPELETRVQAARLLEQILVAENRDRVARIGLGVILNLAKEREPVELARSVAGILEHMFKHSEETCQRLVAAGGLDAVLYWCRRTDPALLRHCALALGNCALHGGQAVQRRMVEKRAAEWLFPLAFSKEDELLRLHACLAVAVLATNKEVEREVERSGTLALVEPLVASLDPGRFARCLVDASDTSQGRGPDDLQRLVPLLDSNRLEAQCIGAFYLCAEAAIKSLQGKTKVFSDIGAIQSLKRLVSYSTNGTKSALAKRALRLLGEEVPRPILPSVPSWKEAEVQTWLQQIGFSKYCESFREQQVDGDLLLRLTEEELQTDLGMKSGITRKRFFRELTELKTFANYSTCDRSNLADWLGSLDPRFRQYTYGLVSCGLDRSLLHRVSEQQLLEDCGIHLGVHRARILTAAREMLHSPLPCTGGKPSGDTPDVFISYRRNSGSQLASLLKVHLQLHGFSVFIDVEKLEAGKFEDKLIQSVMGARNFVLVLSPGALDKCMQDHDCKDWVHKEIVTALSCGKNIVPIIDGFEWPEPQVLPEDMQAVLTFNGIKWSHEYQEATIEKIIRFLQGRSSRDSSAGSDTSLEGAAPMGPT

SMILES: NCC(=O)c1ccccc1
- inhibition [1]: -6.79% (inactive)
- red/green cell ratio (normalised) [2]: 0.98 (inactive)
- normalised cell number [2, 20]: 1.03
- normalised cell number [2, 21]: 1.02
- activity remaining [3]: 114% (inactive)
- luciferase signal [4]: 56 AU (inactive)

SMILES: CC(=O)OC1CCC23C(=O)OC45CCC(C6=CC(=O)OC6)C4(C)CCC2C5CCC3(O)C1 (stereo not drawn)
- inhibition [1]: -5.39% (inactive)
- red/green cell ratio (normalised) [2]: 0.32 (inactive)
- normalised cell number [2, 20]: 0.2
- normalised cell number [2, 21]: 0.07
- activity remaining [3]: 124% (inactive)
- luciferase signal [4]: 16 AU (inactive)

SMILES: CC[C@@]1(O)C[C@H](O)c2c(cc3c(c2O)C(=O)c2c(O)ccc(O)c2C3=O)[C@H]1C(=O)OC
- inhibition [1]: 10.8% (inactive)
- red/green cell ratio (normalised) [2]: 0.85 (inactive)
- normalised cell number [2, 20]: 0.96
- normalised cell number [2, 21]: 0.82
- activity remaining [3]: 112% (inactive)
- luciferase signal [4]: 52 AU (inactive)

SMILES: O=c1cccc2n1CC1CC2CN2CCCC[C@@H]12 (stereo partly drawn)
- inhibition [1]: 1.69% (inactive)
- red/green cell ratio (normalised) [2, 22]: 1.02 (inactive)
- normalised cell number [2, 20]: 0.92
- normalised cell number [2, 21]: 0.94
- activity remaining [3]: 116% (inactive)
- luciferase signal [4]: 56 AU (inactive)

SMILES: COc1ccc(C(=O)O)cc1OC
- inhibition [1]: 7.84% (inactive)
- red/green cell ratio (normalised) [2]: 0.77 (inactive)
- normalised cell number [2, 20]: 1.22
- normalised cell number [2, 21]: 0.94
- activity remaining [3]: 78.5% (inactive)
- luciferase signal [4]: 40 AU (inactive)

SMILES: COc1c2c(cc3c1OCO3)CC[N+](C)=C2
- inhibition [1]: 8.25% (inactive)
- red/green cell ratio (normalised) [2, 22]: 1.03 (inactive)
- normalised cell number [2, 20]: 0.97
- normalised cell number [2, 21]: 1
- activity remaining [3]: 99.6% (inactive)
- luciferase signal [4]: 20 AU (inactive)

SMILES: NC(=O)c1ccc(N)nc1
- inhibition [1]: 1.26% (inactive)
- red/green cell ratio (normalised) [2]: 0.93 (inactive)
- normalised cell number [2, 20]: 1.22
- normalised cell number [2, 21]: 1.14
- activity remaining [3]: 120% (inactive)
- luciferase signal [4]: 24 AU (inactive)

SMILES: N#C/C(=C\c1ccc(O)cc1)C(=O)O
- inhibition [5]: -8.72%
- score [6]: 1.56
- rescue above control [7]: -7.23
- cytochrome c release ratio [8]: 0.76
- inhibition of aggregation [9]: -4.76%
- glutamate uptake change [10]: 12%
- inclusion score [11]: 2
- aggregation suppression score [12]: 1.17
- inhibition [1]: 0.31% (inactive)
- red/green cell ratio (normalised) [2]: 0.79 (inactive)
- normalised cell number [2, 20]: 1.25
- normalised cell number [2, 21]: 0.99
- luciferase signal [4]: 144 AU (inactive)

SMILES: CNC(=O)Oc1ccccc1OC(C)C
- inhibition [1]: -1.91% (inactive)
- red/green cell ratio (normalised) [2]: 1 (inactive)
- normalised cell number [2, 20]: 1.06
- normalised cell number [2, 21]: 1.05
- fold change ([13]; stronger effect = lower value): 0.96 (inactive)
- fold change [13, 23]: 0.908
- cell count [13, 24]: 8560
- cell count [13, 25]: 8930
- remaining NAD [14]: 10 nM (inactive)
- luciferase signal [4]: 88 AU (inactive)

SMILES: O=[N+]([O-])c1cc(O)c(O)c([N+](=O)[O-])c1
- inhibition [5]: -6.91%
- score [6]: 1.27
- rescue above control [7]: -7.14
- cytochrome c release ratio [8]: 0.96
- inhibition of aggregation [9]: 80.3%
- glutamate uptake change [10]: -10%
- inclusion score [11]: 2
- aggregation suppression score [12]: 1.02
- period change [15]: 0.035 h (inactive)
- inhibition [16]: 1% (inactive)
- inhibition [1]: -7.64% (inactive)
- activity remaining [3]: 110% (inactive)
- fold change ([13]; stronger effect = lower value): 1.02 (inactive) and 0.929 (inactive)
- fold change [13, 23]: 1.32 and 0.849
- cell count [13, 24]: 9880 and 8690
- cell count [13, 25]: 9680 and 9350
- z-score [17]: 0.815 (inactive) and 1.17 (inactive)

SMILES: COC1=CC23CCCN2CCc2cc4c(cc2C3C1O)OCO4 (stereo not drawn)
- inhibition [1]: -9.46% (inactive)
- activity remaining [3]: 108% (inactive)

SMILES: O=c1cccc2n1CC1CNC[C@H]2C1
- parasite load remaining [18]: 134% (inactive)
- viability [18]: 104%
- inhibition [1]: -36.3% (inactive)
- fold change ([13]; stronger effect = lower value, cell number ratio, induced over uninduced): 0.809 (inactive) and 0.946 (inactive)
- fold change [13, 23]: 1.71 and 1.27
- cell count [13, 24]: 8130 and 8990
- cell count [13, 25]: 10000 and 9510
- remaining NAD [14]: 10 nM (inactive)
- luciferase signal [4]: 60 AU (inactive)
- z-score [17]: 1.16 (inactive)

SMILES: COC(=O)COc1ccc(Cl)cc1Cl
- inhibition [1]: -25.1% (inactive)
- activity remaining [3]: 109% (inactive)

SMILES: C=CCc1cc(OC)c2c(c1OC)OCO2
- inhibition [1]: -12.9% (inactive)
- red/green cell ratio (normalised) [2]: 1.18 (inactive)
- normalised cell number [2, 20]: 0.73
- normalised cell number [2, 21]: 0.87
- luciferase signal [4]: 32 AU (inactive)

SMILES: O=C1CCCN1CC#CCN1CCCC1
- inhibition [5]: 17.7%
- score [6]: 1.21
- rescue above control [7]: 3.59
- cytochrome c release ratio [8]: 0.97
- inhibition of aggregation [9]: 79.6%
- glutamate uptake change [10]: 5.01%
- inclusion score [11]: 1
- aggregation suppression score [12]: 1.3
- period change [15]: 0.015 h (inactive)
- parasite load remaining [18]: 75.3% (inactive) and 41.2% (inactive)
- viability [18]: 88.4% and 99%
- inhibition [16]: -4% (inactive)
- inhibition [1]: -3.4% (inactive)
- activity remaining [3]: 119% (inactive)
- fold change ([13]; stronger effect = lower value): 1.1 (inactive) and 0.966 (inactive) and 0.92 (inactive)
- fold change [13, 23]: 0.937 and 0.652 and 1.46
- cell count [13, 24]: 11000 and 8640 and 10100
- cell count [13, 25]: 10100 and 8940 and 11000
- z-score ([19]; MELAS cybrid survival, CellTiter-Glo 48 h, stronger effect = higher value): -0.379 (inactive)
- z-score ([19]; Rieske KO mouse fibroblast survival, CellTiter-Glo 72 h): -0.277
- luciferase signal [4]: 44 AU (inactive)
- z-score [17]: 0.355 (inactive) and 1.75 (inactive) and 0.67 (inactive)
